Test results reported in PubChem BioAssay AID2069 (Sanford-Burnham Center for Chemical Genomics, 2009).
The campaign covered roughly 1,200 compounds. About 210 (18%) were called active. Only a sample is shown. Values without a mark were called inactive. Cut-off read from the data, not from the text of the source: active = inhibition above about 30%; inactive = the rest.

Assay: fluorescence readout artefact check – biochemical, HTRF, uHTS, artefact control for SUMOylation inhibitor project, confirmation (AID 2069)
Settings: HTRF interference counterscreen, at 35 µM, stronger effect = higher value

Structure (SMILES) | inhibition
O=C(NNc1cc(N2CCOCC2)nc(N2CCOCC2)n1)c1ccc(Cl)c(Cl)c1 | -6.9%
NC(=O)c1sc2nc(-c3ccco3)ccc2c1N | 41.8% (active)
N=C1S/C(=C\c2ccco2)C(=O)N1c1ccc2c(c1)OCO2 | 12.6%
COCCN(CCOC)c1nc(N)c2c(N)nc3c(c2c1C#N)CC(=O)N3Cc1ccc(Cl)cc1 | 27.9%
O=C(/C=C/c1cccs1)Nc1scc(-c2ccccc2)c1C(=O)O | 26.6%
CCOc1ccccc1Oc1c(C)oc2c(CN3CCN(C)CC3)c(O)ccc2c1=O | 40.3% (active)
Cc1ccc(N2CCN(Cc3ccccc3)CC2=O)c(C)c1 | -6.45%
C[C@@H]1CN=C2N(CCNC(=O)CCC3CCCCC3)[C@H](Cc3ccc(O)cc3)CN21 | 1.3%
COc1ccc2c(c1)c(=O)oc1c(C)c(OCc3ccc(C(=O)O)cc3)ccc12 | 31.4% (active)
C=CCn1c(N)c(C(=O)Nc2ccccc2)c2nc3ccccc3nc21 | 20.9%
CC(=O)Nc1cccc(NC(=S)Nc2cccc3ccccc23)c1 | -2.65%
CCCCCCCn1c(NC(=O)CC)nc2ccccc21 | 4.3%
[O-]/C(=C(\C(=S)Nc1cccc2ccccc12)[n+]1cccc(CO)c1)c1ccc(Cl)s1 | -14.8%
N#Cc1c(N)nc2c(c1-c1ccc3c(c1)OCO3)CCc1ccccc1-2 | 13.8%
NC(=O)C1CCN(C2=C(NS(=O)(=O)c3ccc(Cl)cc3)C(=O)c3ccccc3C2=O)CC1 | -20.8%
O=S(=O)(Nc1cc2nc3ccccc3nc2n1Cc1ccccc1)c1ccc(Cl)cc1 | 24.5%
O=C(CC1Nc2cccc3cccc(c23)NC1=O)Nc1ccccc1 (configuration not stated) | -22.9%
COc1cc(/C=N/NC(=O)c2ccccc2O)ccc1OCC(=O)Nc1ccccc1 | 15.4%
O=C1C=C(N2CCOCC2)c2ccccc2C1=O | 51.9% (active)
COc1cc(/C=C2/C(=O)N(c3ccccc3)N=C2C)ccc1OS(=O)(=O)c1ccccc1 | -23.2%
NS(=O)(=O)c1ccc(-c2ccc(/C=C3\NC(=S)NC3=O)o2)cc1 | -17.4%
Cc1oc2c(c(C)cc3oc(=O)c(CC(=O)N[C@H](C(=O)O)C(C)C)c(C)c32)c1C | 56.9% (active)
Cc1ccc(S(=O)(=O)C(C#N)c2nc3ccccc3nc2N2CCCC2)cc1 (configuration not stated) | -7.1%
C=CCNc1nc(NCc2ccccc2)c(C#N)c2c1CN(C)CC2 | 18.9%
O=C(NCCc1ccccc1)c1ccc2nc(-c3ccco3)c(-c3ccco3)nc2c1 | 12.2%
COc1ccc(C2=NN(C(=O)c3cccs3)C(c3ccccc3O)C2)cc1 (configuration not stated) | 8.65%
CC(=O)Oc1ccc2cc(-c3nc4ccccc4n3C)c(=O)oc2c1 | 38.6% (active)
